Bioassay records (PubChem)
Only some compounds are listed: those with a hit (about 1.4% of all), similar ones and a draw of the others.
GLS inhibitor = glutaminase GLS (human) inhibition | hit rate 0.21% among 410,000 | GLS enzymatic activity, qHTS titration | O94925 | AID 624170 | Potency, µM (top dose mostly 45.5 µM), inactives show top-dose activity change, negative = inhibition, usual class: inhibitors; note: potency is the fitted concentration of half-maximal effect
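hKGA in 45 mM KH2PO4 pH 8.2, 0.02% Tween-20 with pin-transferred compounds; 1 mM L-glutamine (stock) plus glutamate oxidase/HRP/Amplex Red coupling added. Fluorescence read initially and after 30 min at RT.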
TrxR1 substrate = is turned over as a substrate by rat TrxR1; Potency, µM (highest dose often 114 µM), without a hit: at the highest dose activity change, negative = substrate turnover; AID 588456; O89049; hit rate 0.01% among 390,000; purified TrxR1 substrate turnover, NADPH consumption readout; note: potency is the fitted concentration of half-maximal effect; nearly all actives have a fitted effect of over 50% in size
Target sequence (O89049 whole entry, looked up): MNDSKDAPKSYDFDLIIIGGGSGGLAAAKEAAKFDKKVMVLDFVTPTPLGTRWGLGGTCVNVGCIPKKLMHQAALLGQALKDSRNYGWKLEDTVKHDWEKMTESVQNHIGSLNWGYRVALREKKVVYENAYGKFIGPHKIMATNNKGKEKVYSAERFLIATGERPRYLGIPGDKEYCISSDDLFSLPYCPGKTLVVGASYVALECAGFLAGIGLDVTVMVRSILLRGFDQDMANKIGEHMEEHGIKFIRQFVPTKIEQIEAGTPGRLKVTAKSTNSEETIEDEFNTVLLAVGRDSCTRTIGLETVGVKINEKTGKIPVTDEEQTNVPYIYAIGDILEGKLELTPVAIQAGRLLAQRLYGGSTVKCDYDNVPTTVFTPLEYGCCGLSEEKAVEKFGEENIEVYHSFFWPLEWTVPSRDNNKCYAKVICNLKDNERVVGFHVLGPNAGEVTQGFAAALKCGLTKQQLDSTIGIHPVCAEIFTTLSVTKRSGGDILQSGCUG
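Rat TrxR1, dispensed at 90 nM, was prereduced with 400 uM NADPH (final) for 5 min at ~22 deg C, then incubated with compound 15 min before 400 uM selenite. A first-read NADPH fluorescence drop versus no-compound background flagged substrates.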
TrxR1 inh = rat TrxR1 inhibition. recombinant rTrxR1, NADPH fluorescence consumption, selenite substrate. hit rate 1% among 390,000. O89049. AID 588453. Potency, µM (titrated, usually from 114 µM), for inactives: at the highest dose activity change, negative = inhibition, most hits filed as inhibitors; note: potency is the fitted concentration of half-maximal effect; nearly all actives have a fitted effect of over 65% in size
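Rat TrxR1 (90 nM in the dispensed reagent) was pre-reduced with 400 uM NADPH for 5 min at room temperature, then incubated with compound for 15 min. After 400 uM selenite was added, NADPH fluorescence (Ex 340/Em 450 nm) was followed for 8 min.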
mIDH1 inhibitor = human IDH1 R132H inhibition | IDH1-R132H enzyme, NADPH consumption, diaphorase/resazurin fluorescence | Potency, µM (top dose mostly 76.6 µM), inactives show at the top dose activity change, negative = inhibition, actives largely listed as inhibitors | hit rate 0.093% among 390,000 | AID 602179; note: potency is the fitted concentration of half-maximal effect; nearly all actives have a fitted effect of over 65% in size
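IDH1-R132H (0.5 ug/mL dispensed) in pH 7.5 Tris buffer was preincubated 30 min with compound, then given a substrate mix of 0.016 mM NADPH and 2 mM alpha-KG for 80 min at room temperature; remaining NADPH was read by diaphorase/resazurin fluorescence.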
PKM2 activator = PKM2 (human) enzyme activation | P14618 | Potency, µM (highest dose often 57.5 µM), for the others: at the top dose activation, hits mostly activators | purified PKM2, Kinase-Glo ATP luminescence, activation; response scale: 0% is enzyme alone, no compound | hit rate 0.34% among 260,000; note: potency is the fitted concentration of half-maximal effect; nearly all actives have a fitted effect of over 55% in size
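hPK-M2, >95% pure; 0.1 mM ADP / 0.5 mM PEP final; imidazole pH7.2 buffer w/ 7 mM MgCl2, 50 mM KCl; 1 h RT; Kinase-Glo lum. Intermediate enzyme activity for dual inhibitor/activator qHTS.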
LDHA block = blocks human lactate dehydrogenase A; P00338; activity change, % (values are at about 110 or 230 µM); hit rate 0.15% among 480,000; purified LDHA, NADH/diaphorase-resazurin fluorescence; stronger effect = lower value; in the data active = activity change below about -30%; inconclusive = mostly about -25% to -30%;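 note: plate controls were DMSO wells for no effect and wells without enzyme for full effect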
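Human LDH5 at 2 nM final in Tris HCl pH 7.4 with 0.06 mM NADH and 0.2 mM pyruvate, reacted 5 minutes at room temperature. Remaining NADH coupled via diaphorase/resazurin; resorufin fluorescence read at 0 and 20 minutes, normalized to enzyme-free and DMSO wells.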
* = called active by the depositor; i = inactive; ? = inconclusive; . = not tested or not shown; ! = not active in a repeat; [ ] = another dose, or the depositor's remark. Unless noted, calls come from the whole dose curve; as a rule, active = well fitted curve in the direction sought with a large enough effect; inconclusive = small, poorly fitted or top-dose-only effect, or another doubt; inactive = no such curve, though single readings can be large; an effect the other way counts as inactive or inconclusive. Unless noted, % is set by controls: 0 for no effect and ±100 for the full control effect.

SMILES	GLS inhibitor	TrxR1 substrate	TrxR1 inh	mIDH1 inhibitor	PKM2 activator	LDHA block
COc1ccc(N2C(=O)NC(=O)/C(=C\c3ccccc3[N+](=O)[O-])C2=O)cc1	-23%	-6%	10µM*	-4%	7%	?
CN1C(=O)/C(=C\c2ccc(Br)s2)C(=O)NC1=S	?	-5%	3.2µM*	0%	2%[11.5 µM]	-13
CCN(CC)c1ccc(/C=C2/C(=O)NC(=O)N(CC3CCCO3)C2=O)cc1 (stereo not drawn)	16%	-8%	?	-6%	1%	-1
Cn1c(=O)oc(=O)c2ccccc21	3%	150%	56µM*	1%	.	2
CCN(CC)C(=O)c1ccc2c(c1)C1C=CCC1C(C(=O)O)N2 (stereo not drawn)	7.1µM*	7%[2.29 µM]	?	10%	.	12
COc1ccc(N=Nc2c(O)[nH]c(=S)[nH]c2=O)cc1	16%	-1%[57.1 µM]	0%[57.1 µM]	-3%	.	-11
CCCC(=O)NC(Oc1ccc(C(C)=O)cc1)C(Cl)(Cl)Cl (stereo not drawn)	5%	2%	25µM*	-1%	-1%	24
O=c1oc2ccccc2c(O)c1C(c1ccccc1)c1c(O)c2ccccc2oc1=O	.	.	.	.	.	-10
Cc1cc2ccccc2n1CC(=O)NCC1(CC(=O)O)CCCCC1	.	.	.	.	.	-11
C=CCn1c(O)c(/C=C2/C=c3ccccc3=N2)c(=O)[nH]c1=S	5%	-7%	20µM*	-5%	3%	-1
N#CC1(c2ccccc2)CCN(C2CC(=O)N(c3ccc4c(c3)OCO4)C2=O)CC1 (stereo not drawn)	-4%	5%	71µM*	2%	13%	-12
O=c1[nH]sc2cc(F)ccc12	7.9µM*	-16%	39%[57.1 µM]	7%	-5%	-14
N#Cc1c(/N=C/C2C(=O)NC(=S)NC2=O)sc2c1CCCC2	14%	-5%	22µM*	9%	4%	5
COc1ccc(-c2cc(=NCCCCCC(=O)O)c3cc(C)ccc3o2)cc1	-2%	i	16µM*!	10%	3%	-11
CC(C)N1CCN(c2oc(C3CC3)nc2C#N)CC1	.	.	.	.	.	0
CC(C)Cn1cc(C(=O)NCC2CCCN2C)c2ccccc21 (stereo not drawn)	.	.	.	.	.	-2
S=C(NCCc1ccccc1)N1Cc2ccccc2-n2nncc2C1	0%	.	.	20%	.	-36*
Cc1c(C=O)c(C)n(C(C)C)c1C	.	.	.	.	.	0
O=C1NC(=O)N(CCC2=CCCCC2)C(=O)/C1=C/c1ccc(O)cc1	15%	-6%	?	-2%	16%	3
CCC1(c2ccccc2)C(=O)N(C)C(=O)N(C)C1=O	-10%	3%	22%	-1%	1%	-2
O=C1NC(=O)C(=Cc2ccc(-c3cc(Cl)ccc3[N+](=O)[O-])o2)C(=O)N1	?	9%[57.1 µM]	-46%	-2%	13%	-2
Cc1cccc(-n2c(/C=C/c3ccco3)nc3ccccc3c2=O)c1	.	.	.	.	.	6
CNCCc1ccc(OC)c(OC)c1	3%	6%[57.1 µM]	20µM*	1%	2%	-3
N#Cc1c(-c2cccc(-c3no[n+]([O-])c3C#N)c2)no[n+]1[O-]	.	.	.	.	.	3
COc1ccccc1CN1CCN(C(=O)COc2ccc3ccccc3c2)CC1	7%	5%	14%	12%	.	-4
SMILES	GLS inhibitor	TrxR1 substrate	TrxR1 inh	mIDH1 inhibitor	PKM2 activator	LDHA block
CN1C(=O)NC(=O)/C(=C\c2ccc([N+](=O)[O-])o2)C1=O	7.1µM*	-6%	16µM*	10%	-14%	31
Cc1ccc(NC(=O)CN2C(=O)CN=C(c3ccc(F)cc3)c3c2sc(C)c3C)cc1	.	.	.	.	.	-1
CN1C(=O)NC(=O)/C(=C/c2ccc([N+](=O)[O-])s2)C1=O	-11%	-5%	?	2%	14%	5
CN(C)[C@@H]1C(=O)C(C(N)=O)=C(O)[C@@]2(O)C(=O)C3=C(O)c4c(O)cccc4[C@@](C)(O)C3[C@H](O)C12 (stereo partly drawn)	10µM*!	3%	32µM*!	10%	.	-17
O=C(COC(=O)CCc1nc2ccccc2s1)Nc1ccc(Cl)cc1C(=O)c1ccccc1	.	.	.	.	.	-2
COc1ccccc1CN1CCN(Cc2ccc(Cl)cc2)CC1	3%	-3%	8%	-3%	5%	-34*
COC(=O)[C@@H]1C[C@H]1[C@@H](NP(=O)(c1ccccc1)c1ccccc1)c1ccccc1	8%	0%	16µM*	-1%	4%	4
CCOc1ccccc1N=C1SCCCN1C	-11%	3%	17%	5%	-4%	-38*
Cc1cccc(N2C(=O)/C(=C/c3ccc(N4CCN(C)CC4)o3)C(=O)NC2=S)c1C	?	-14%	?	3%	-11%	9
CCOC(=O)c1cc(C)sc1/N=C/C1C(=O)NC(=S)NC1=O	1%	-5%[57.1 µM]	0.71µM*	6%	-11%	-2
COc1cccc(CCNCc2ccc(Br)cc2)c1	.	.	.	.	.	-15
O=C(Nc1cc[c]([Sb](=[O])([OH])[OH])cc1)c1ccccc1	.	-4%	?	.	.	?
CC(NC(C)c1ccc(Cl)cc1)C(=O)c1c[nH]c2ccccc12 (stereo not drawn)	.	.	.	.	.	4
C=CCN1C(=O)/C(=C/c2cc(C)n(-c3ccccn3)c2C)C(=O)NC1=S	0%	-14%	50µM*	-2%	17%	-5
CCOC(=O)c1c(/N=C/C2C(=O)NC(=S)NC2=O)sc(C)c1C	.	.	.	.	-19%	.
COc1ccc(C(C#N)C(C)=O)cc1 (stereo not drawn)	.	.	.	.	.	11
O=C1NC(=O)N(CCC2=CCCCC2)C(=O)/C1=C/c1cccs1	-13%	4%[57.1 µM]	7.9µM*	0%	?	-4
Cc1oc(-c2ccc(Cl)cc2)nc1CS(=O)CC(=O)N1CCC2(CC1)OCCO2 (stereo not drawn)	1%	25%	50µM*	9%	2%	-7
CCOC(=O)CNC(=O)N1Cc2cc(-c3ccccc3)ccc2-n2nncc2C1	3%	.	.	.	.	-2
N#CC(C#N)=Cc1ccc(O)c(O)c1	8%	4%[57.1 µM]	17µM*	-5%	.	-3
COc1ccccc1N1CCN(Cc2ccc(Cl)cc2Cl)CC1	61%	-2%	14%	2%	3%	-16
O=C1NC(=O)C(=Cc2ccc(-c3ccccc3[N+](=O)[O-])o2)C(=O)N1	?	5%[57.1 µM]	0%[57.1 µM]	17%	18µM*	-1
